This is an account of results in PubChem BioAssay (Tox21).

“And” between values parts separate entries of the source, which are not always exact repeats. Equal entries are not always repeated. Inconclusive results are not listed. A structure can be active in one record and inactive in another. The source made the active and inactive calls. Unless noted, calls follow the shape of the dose curve; as a rule, active = well fitted curve in the direction sought with a large enough effect in the repeat runs; inconclusive = weak or mixed curves; inactive = no such curve, though single readings can be large; an effect the other way counts as inactive or inconclusive.

Experiment [1] addresses Thyrotropin receptor (Homo sapiens) (UniProt P16473). Put plainly: qHTS assay to identify small molecule antagonists of the thyroid stimulating hormone receptor (TSHR) signaling pathway (AID 1259385; calls by dose curve; also: nearly all actives have a fitted effect of over 20% in size). The procedure, abridged: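 TSHR-HEK293 cells were plated and held 18 h at 37C/5% CO2, then given compound plus Ro20-1724 and stimulated with TSH at 1.5 ng/mL final. After 30 min at room temperature, cAMP was detected with cAMP-d2/anti-cAMP-cryptate (1 h) by fluorescence.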

The nature of experiment [2]: qHTS assay to identify small molecule agonists of the estrogen receptor alpha (ER-alpha) signaling pathway in the presence of an antagonist - cell viability counter screen (AID 1259386).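 Also: cells exposed to compounds for 22 h at 37 °C before the viability read; nearly all actives have a fitted effect of over 30% in size.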 Also: potency is read from the fitted curve at half-maximal effect. Put shortly:
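Using estrogen-depleted VM7Luc4E2 cells, the 15-concentration compound series was applied together with 10.0nM ICI-182,780 and incubated 22hr at 37C/5% CO2. Cell viability was then scored by CellTiter-Fluor.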

For experiment [3], the target named is Progesterone receptor (Homo sapiens) (UniProt P06401). The experiment is described as follows: qHTS assay to identify small molecule agonists of the progesterone receptor (PR) signaling pathway (AID 1346784; calls by dose curve; also: nearly all actives have a fitted effect of over 30% in size). The procedure, abridged: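 Agonist mode, quantitative HTS format in a HEK 293T line expressing a UAS-controlled beta-lactamase reporter; 16 hr compound exposure at 37C in 2% charcoal-stripped FBS, then LiveBLAzer B/G FRET fluorescence.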

For experiment [4] the target is unchanged. The experiment is described as follows: qHTS assay to identify small molecule antagonists of the progesterone receptor (PR) signaling pathway (AID 1346795; active = well fitted inhibition curve with a large enough effect in the signal ratio in the repeat runs, not every such curve was filed as active; the % refers to the signal ratio; also: potency is read from the fitted curve at half-maximal effect). The procedure, abridged:
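HEK293T PR-UAS-bla reporter cells in charcoal-stripped serum (2%) received compound after a 6 hr settling period, followed by R5020 agonist at 1 nM final; 16 hr incubation preceded the FRET substrate step and fluorescence measurement.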

Experiment [5] can be described thus: qHTS assay to identify small molecule antagonists of the progesterone receptor (PR) signaling pathway - cell viability counter screen (AID 1346798). Also: series mostly up to about 92 µM; nearly all actives have a fitted effect of over 50% in size. Put shortly: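 Same-well multiplex: after 16 hr at 37C with compound and R5020 stimulation, HEK293T cells carrying a UAS-bla reporter received LiveBLAzer substrate (2 hr RT), then CellTiter-Glo (30 min RT) for luminescent viability.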

Experiment [6] is described as follows: qHTS assay to identify small molecule antagonists of the TGF-beta/Smad signaling pathway - cell viability counter screen (AID 1346824). Also: nearly all actives have a fitted effect of over 50% in size. The procedure, abridged:
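SBE-bla HEK 293T cells were plated overnight at 37 C, then given compounds in DMSO plus TGF-beta1 (added as 0.25 ng/mL solution) for 5 hr. After the bla read, CellTiter-Glo was added to the same wells and luminescence read after 30 min at room temperature.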

The nature of experiment [7]: qHTS assay to identify small molecule agonists of the TGF-beta/Smad signaling pathway - cell viability counter screen (AID 1346829). Also: top concentration of the series differs between compounds; nearly all actives have a fitted effect of over 45% in size. The procedure, abridged: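 Same-well cytotoxicity: CellTiter-Glo added after the 2 hr room-temperature beta-lactamase substrate step, luminescence measured 30 min later; cells had 5 hr of compound at 37 C.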
Experiment [8] can be described thus: qHTS assay to identify small molecule agonists of the TGF-beta/Smad signaling pathway (AID 1346859; active = well fitted activation curve with a large enough effect in the signal ratio in the repeat runs, not every such curve was filed as active; the % refers to the signal ratio; also: series mostly up to about 77 µM). The procedure, abridged:
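Smad-responsive beta-lactamase reporter cells (HEK 293T) received compounds from DMSO stocks after overnight attachment, were incubated 5 hr, then treated 2 hr with FRET substrate before dual-emission fluorescence measurement (405 nm excitation).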

Experiment [9] addresses Thyrotropin-releasing hormone receptor (Homo sapiens) (UniProt P34981). The experiment is described as follows: qHTS assay to identify small molecule antagonists of the thyrotropin-releasing hormone receptor (TRHR) signaling pathway (AID 1346877; active = well fitted inhibition curve with a large enough effect in the repeat runs, not every such curve was filed as active; also: series mostly up to about 51 µM). Put shortly: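 Calcium signal in dye-loaded TRHR/HEK293 cells; compounds added 5 min before TRH (1 nM final); fluorescence monitored 3 min at 1 s steps.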

For experiment [10] the target is unchanged. Put plainly: qHTS assay to identify small molecule agonists of the thyrotropin-releasing hormone receptor (TRHR) signaling pathway (AID 1346891; calls by dose curve;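 also: HEK293 cells expressing TRHR with calcium dye readout; series mostly up to about 58 µM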). Put shortly:
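Agonist-mode calcium mobilisation screen: TRHR-transfected HEK293 cells cultured overnight (18 h), dye-loaded for 2 h at 37 °C, exposed to compounds, and monitored by fluorescence for 3 min.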

The nature of experiment [11]: Human pregnane X receptor (PXR) small molecule agonists, qHTS cell viability counter screen (AID 1346977). Also: nearly all actives have a fitted effect of over 50% in size. The procedure, abridged: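 Measures live-cell protease fluorescence (CellTiter-Fluor) in PXR-Luc HepG2 cells treated 24hr with compounds at 37C. Cells had 5hr to attach before pin transfer of DMSO solutions.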
Experiment [12] can be described thus: Caspase-3/7 induction in HepG2 cells by small molecules, qHTS assay (AID 1346978). Also: nearly all actives have a fitted effect of over 15% in size. Also: potency is read from the fitted curve at half-maximal effect. The procedure, abridged: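 Wild-type HepG2 cells (2,000/well) were settled 5 h at 37 C, 5% CO2, then exposed to compounds in DMSO for 17 h. Caspase-3/7 activity was read by luminescence 30 min after adding Caspase-Glo 3/7 reagent at room temperature.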
The nature of experiment [13]: Caspase-3/7 induction in CHO-K1 cells by small molecules, qHTS cell viability counter screen (AID 1346979). Also: nearly all actives have a fitted effect of over 35% in size. Also: potency is read from the fitted curve at half-maximal effect. Put shortly: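 In the same wells as the caspase read, viability of compound-treated wild-type CHO-K1 cells was assessed using CellTiter-Fluor, added after 16hr at 37C and measured by fluorescence following 1hr further incubation.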
Experiment [14] in a line: Caspase-3/7 induction in CHO-K1 cells by small molecules, qHTS assay (AID 1346980). Also: nearly all actives have a fitted effect of over 15% in size. The procedure, abridged:
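Wild-type cells were seeded at 1,500 per well and settled 5 hr at 37 C, 5% CO2, then exposed to DMSO-dissolved compounds for 17 hr. Caspase-Glo 3/7 reagent was added, and luminescence was read after 30min at room temperature.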

The nature of experiment [15]: Caspase-3/7 induction in HepG2 cells by small molecules, qHTS cell viability counter screen (AID 1346981). Also: nearly all actives have a fitted effect of over 30% in size. Also: potency is read from the fitted curve at half-maximal effect. Put shortly: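 After a 5-hr attachment period at 37 C and 5% CO2, wild-type HepG2 cells received compounds in DMSO. Sixteen hours later CellTiter-Fluor was dispensed and the fluorescent signal quantified after a further hour.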
For experiment [16], the target named is Cytochrome P450 2D6 (Homo sapiens) (UniProt P10635). Put plainly: Cytochrome P450 Family 2 Subfamily D Member 6 (CYP2D6) small molecule antagonists: luciferase reporter qHTS assay (AID 1671196). Also: nearly all actives have a fitted effect of over 50% in size. Also: potency is read from the fitted curve at half-maximal effect. Put shortly:
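Room-temperature luminescent CYP2D6 activity assay: compound preincubated 10 min with enzyme–substrate mix, NADPH-initiated reaction 1 h, detection reagent 20 min before reading.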

Experiment [17] can be described thus: qHTS assay to identify small molecule agonists of the progesterone receptor (PR) signaling pathway - cell viability counter screen (AID 1346799; calls by dose curve; also: nearly all actives have a fitted effect of over 45% in size). Put shortly: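 Counter screen for cytotoxicity: compound-treated PR-UAS-bla HEK293T cells (16 hr, 37C, 5% CO2) were assayed with CellTiter-Glo, luminescence measured after 30 min at room temperature.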
Experiment [18] deals with Nuclear receptor subfamily 1 group I member 2 (Homo sapiens) (UniProt O75469). Put plainly: Human pregnane X receptor (PXR) small molecule agonists, qHTS assay (AID 1346982). Also: nearly all actives have a fitted effect of over 35% in size. Also: potency is read from the fitted curve at half-maximal effect. The procedure, abridged: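 Tox21 qHTS; PXR-Luc HepG2; compounds pinned from DMSO; 24 hr, 37 C; ONE-Glo luciferase detection, 30 min room temperature.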
For experiment [19] the target is unchanged. Put plainly: CYP3A4 induction through human pregnane X receptor (PXR) by small molecules, qHTS assay (AID 1346984). Also: nearly all actives have a fitted effect of over 40% in size. The procedure, abridged:
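Cells (DPX-2; HepG2 with PXR element plus CYP3A4-promoter luciferase) settled 5hr, then were treated 24hr at 37C. A 3hr, 3uM-final Luciferin-IPA step preceded luminescence measurement with One-Glo.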

Experiment [20] has the same target. Put plainly: Human pregnane X receptor (PXR) activation by small molecules, qHTS assay (AID 1346985). Also: nearly all actives have a fitted effect of over 40% in size. The procedure, abridged: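 DPX-2 cells (HepG2 co-transfected with a PXR response element and a CYP3A4-promoter luciferase construct) were seeded at 2,000 per well, rested 5 hr at 37C, then exposed to DMSO-dissolved compounds for 24 hr. Activation was read as luciferase luminescence.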

Chain of Thyrotropin-releasing hormone receptor (Homo sapiens) (P34981 whole entry, looked up): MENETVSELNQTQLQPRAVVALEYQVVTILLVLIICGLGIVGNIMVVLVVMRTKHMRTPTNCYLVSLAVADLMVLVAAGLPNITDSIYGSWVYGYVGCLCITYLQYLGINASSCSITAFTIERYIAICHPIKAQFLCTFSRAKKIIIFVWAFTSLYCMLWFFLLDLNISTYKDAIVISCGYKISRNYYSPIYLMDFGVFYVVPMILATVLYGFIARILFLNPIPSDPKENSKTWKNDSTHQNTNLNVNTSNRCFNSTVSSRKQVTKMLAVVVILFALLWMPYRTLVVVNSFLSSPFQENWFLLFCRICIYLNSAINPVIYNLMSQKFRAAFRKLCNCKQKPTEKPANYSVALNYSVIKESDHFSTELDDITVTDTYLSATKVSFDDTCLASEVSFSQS
Chain of Cytochrome P450 2D6 (Homo sapiens) (P10635 whole entry, looked up): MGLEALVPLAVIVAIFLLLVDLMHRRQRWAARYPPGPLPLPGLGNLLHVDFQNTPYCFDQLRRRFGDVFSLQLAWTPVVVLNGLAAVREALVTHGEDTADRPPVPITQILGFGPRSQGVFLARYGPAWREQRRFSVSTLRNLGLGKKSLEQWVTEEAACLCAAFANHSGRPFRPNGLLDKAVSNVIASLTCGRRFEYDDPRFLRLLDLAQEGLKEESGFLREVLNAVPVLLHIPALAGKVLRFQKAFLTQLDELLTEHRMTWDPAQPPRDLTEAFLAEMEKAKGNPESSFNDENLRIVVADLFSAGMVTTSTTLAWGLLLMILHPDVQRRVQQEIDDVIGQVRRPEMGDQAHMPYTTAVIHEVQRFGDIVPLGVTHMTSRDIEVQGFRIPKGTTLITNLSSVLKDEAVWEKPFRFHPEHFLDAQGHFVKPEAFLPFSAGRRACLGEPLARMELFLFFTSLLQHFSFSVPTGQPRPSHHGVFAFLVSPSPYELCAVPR
Chain of Thyrotropin receptor (Homo sapiens) (P16473 whole entry, looked up): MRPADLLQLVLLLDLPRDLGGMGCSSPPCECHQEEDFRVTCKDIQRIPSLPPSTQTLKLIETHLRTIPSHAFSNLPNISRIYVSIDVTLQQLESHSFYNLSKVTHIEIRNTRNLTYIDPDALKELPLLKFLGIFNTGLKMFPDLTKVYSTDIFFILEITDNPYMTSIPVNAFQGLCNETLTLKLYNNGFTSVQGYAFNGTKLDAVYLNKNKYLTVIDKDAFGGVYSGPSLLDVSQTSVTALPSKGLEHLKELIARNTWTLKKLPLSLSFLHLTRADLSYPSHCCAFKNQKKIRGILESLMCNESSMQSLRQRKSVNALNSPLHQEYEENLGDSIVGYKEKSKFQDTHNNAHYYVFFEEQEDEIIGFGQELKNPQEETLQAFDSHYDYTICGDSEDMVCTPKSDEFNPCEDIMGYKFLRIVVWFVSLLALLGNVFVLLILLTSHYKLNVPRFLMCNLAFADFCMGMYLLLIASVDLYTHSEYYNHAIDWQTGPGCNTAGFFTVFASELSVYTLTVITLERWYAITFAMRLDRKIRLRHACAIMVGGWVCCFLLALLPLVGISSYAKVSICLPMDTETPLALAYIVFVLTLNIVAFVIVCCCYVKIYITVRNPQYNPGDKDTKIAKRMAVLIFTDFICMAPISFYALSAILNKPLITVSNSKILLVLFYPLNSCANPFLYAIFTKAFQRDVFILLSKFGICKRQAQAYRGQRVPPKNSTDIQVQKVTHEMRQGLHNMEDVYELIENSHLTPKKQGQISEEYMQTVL
Chain of Nuclear receptor subfamily 1 group I member 2 (Homo sapiens) (O75469 whole entry, looked up): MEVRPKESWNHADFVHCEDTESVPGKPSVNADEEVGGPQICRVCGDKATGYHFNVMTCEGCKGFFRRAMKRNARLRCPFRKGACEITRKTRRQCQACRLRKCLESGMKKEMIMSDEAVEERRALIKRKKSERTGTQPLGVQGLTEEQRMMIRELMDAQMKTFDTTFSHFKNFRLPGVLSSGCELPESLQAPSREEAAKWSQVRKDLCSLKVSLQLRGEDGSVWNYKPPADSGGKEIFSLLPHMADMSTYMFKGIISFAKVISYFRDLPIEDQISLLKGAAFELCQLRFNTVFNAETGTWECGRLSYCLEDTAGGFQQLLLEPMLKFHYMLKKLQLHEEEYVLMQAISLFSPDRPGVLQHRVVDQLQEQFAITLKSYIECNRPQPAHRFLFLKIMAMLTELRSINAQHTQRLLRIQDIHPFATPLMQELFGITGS
Chain of Progesterone receptor (Homo sapiens) (P06401 whole entry, looked up): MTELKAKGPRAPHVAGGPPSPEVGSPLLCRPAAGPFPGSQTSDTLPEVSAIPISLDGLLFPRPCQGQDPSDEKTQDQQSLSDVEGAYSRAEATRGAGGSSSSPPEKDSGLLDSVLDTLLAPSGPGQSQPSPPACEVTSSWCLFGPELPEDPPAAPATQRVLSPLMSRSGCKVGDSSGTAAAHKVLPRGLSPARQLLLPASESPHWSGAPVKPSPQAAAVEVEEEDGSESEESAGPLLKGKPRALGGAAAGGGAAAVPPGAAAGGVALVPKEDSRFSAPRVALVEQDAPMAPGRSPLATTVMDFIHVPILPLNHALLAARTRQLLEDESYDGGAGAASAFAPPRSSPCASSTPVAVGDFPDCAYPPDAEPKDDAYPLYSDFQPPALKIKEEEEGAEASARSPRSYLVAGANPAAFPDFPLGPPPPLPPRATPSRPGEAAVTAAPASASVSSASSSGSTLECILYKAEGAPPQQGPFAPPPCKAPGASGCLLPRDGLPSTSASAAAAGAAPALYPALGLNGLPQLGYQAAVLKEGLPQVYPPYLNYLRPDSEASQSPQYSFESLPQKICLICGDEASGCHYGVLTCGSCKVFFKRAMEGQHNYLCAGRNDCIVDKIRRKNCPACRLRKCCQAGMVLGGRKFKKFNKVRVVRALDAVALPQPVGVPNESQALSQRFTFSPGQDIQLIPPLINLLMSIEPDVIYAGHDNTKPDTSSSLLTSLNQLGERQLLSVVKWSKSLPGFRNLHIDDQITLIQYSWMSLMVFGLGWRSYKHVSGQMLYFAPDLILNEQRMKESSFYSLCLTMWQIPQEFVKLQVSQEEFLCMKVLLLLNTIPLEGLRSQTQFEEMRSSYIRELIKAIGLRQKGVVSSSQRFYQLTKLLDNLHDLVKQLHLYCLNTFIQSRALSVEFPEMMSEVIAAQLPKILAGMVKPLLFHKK

Turning to `COC1=CC(=O)C[C@@H](C)[C@]12Oc1c(Cl)c(OC)cc(OC)c1C2=O`, the result in experiment [1], in experiment [8], in [9] and in [14] was inactive. For the same compound, the Potency result in [2], in experiment [3], in [5], in [6], in [7] and in experiment [10] was “inactive” throughout. Further, the Potency entry in experiment [11], in experiment [13], in experiment [15] and in experiment [16] was “inactive” in each case. The Potency in experiment [4] is 27.1 µM (active) and 30.6 µM (active); in [12], 24.1 µM (active) and 61.1 µM (active).
As for `CCCCOC(=O)CCCCCCCCC(=O)OCCCC`, the call in [1], in experiment [8] and in experiment [14] was inactive. In addition, the Potency result in [2], in experiment [3], in experiment [4], in [5], in [17] and in experiment [6] was “inactive” throughout. For the same compound, the Potency entry in experiment [7], in [12], in [13], in [15], in experiment [18] and in experiment [16] was “inactive” in each case.
`COc1ccc(O)cc1`: the outcome in experiment [1], in experiment [8], in experiment [9] and in experiment [14] was inactive. The Potency result in [2], in experiment [3], in [4], in experiment [5], in [17] and in experiment [6] was “inactive” in each case. Further, the Potency entry in experiment [7], in experiment [10], in experiment [11], in [12], in experiment [13] and in experiment [18] was “inactive” throughout. Also, the Potency result in [19] and in [20] was “inactive” in each case. In addition, the Potency in experiment [16] was 27.2 µM (active) and inactive.
For `O=c1cc[nH]c(=O)[nH]1`, the compound was classed as inactive in [1], in experiment [8], in experiment [9] and in experiment [14]. Moreover, the Potency result in experiment [2], in experiment [3], in experiment [4], in experiment [5], in experiment [6] and in [7] was “inactive” throughout. Moreover, the Potency result in experiment [10], in experiment [12], in experiment [13], in experiment [18], in experiment [19] and in [20] was “inactive” each time. Besides, the Potency entry in [16] is “inactive”.
For `Nc1ccc(N=Nc2ccccc2)c(N)n1`, the compound was classed as inactive in [1], in [8], in [9] and in experiment [14]. The Potency in experiment [2] was 30.8 µM (active) and 24.3 µM (active) and 26.6 µM (active); in experiment [4], 43.3 µM (active); in [13] it was 48.8 µM (active) and 48.6 µM (active) and 26.6 µM (active); in experiment [15] it was 21.1 µM (active); in experiment [18] it was 27.4 µM (active) and 27.3 µM (active) and 6.68 µM (active); in experiment [16], 40.1 µM (active) and 35.6 µM (active) and 12.3 µM (active). In addition, the Potency entry in [3], in experiment [5], in experiment [17], in [6], in [7] and in experiment [10] was “inactive” each time. Moreover, the Potency entry in experiment [12] was “inactive”.
As for `CCOC(=O)C(C)(C)Oc1ccc(Cl)cc1`, the compound was called inactive in experiment [1], in experiment [8], in experiment [9] and in experiment [14]. The Potency entry in experiment [2], in experiment [3], in experiment [4], in experiment [5], in [6] and in [7] was “inactive” in each case. In addition, the Potency result in experiment [10], in experiment [11], in [12], in experiment [13] and in experiment [18] was “inactive” each time.
As to `CCn1cc(C(=O)O)c(=O)c2ccc(C)nc21`, the outcome in experiment [1], in [8], in experiment [9] and in experiment [14] was inactive. The Potency result in experiment [2], in experiment [3], in [4], in experiment [5], in [6] and in experiment [7] was “inactive” throughout. Also, the Potency entry in experiment [10], in [11], in experiment [12], in [13], in experiment [18] and in [16] was “inactive” in each case.
